Here are results for 10 compounds from PubChem BioAssay (NCATS).

Results filed as inconclusive are left out. Activity calls are given as the source filed them. Calls come from the whole dose curve; as a rule, active = well fitted inhibition curve with a large enough effect; inconclusive = small, poorly fitted or top-dose-only effect; inactive = flat fitted curve, though single readings scatter.

Experiment [1] in a line: qHTS for identification of novel therapeutic agents for treatment of microphthalmiaassociated transcription factor (MiT) renal cell carcinoma (RCC) (AID 1963991).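 Note: curves scaled with 100% = DMSO viability and 0% = empty wells.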 Conditions: CellTiter-Glo, 48 h, stronger effect = lower value. A digest of the protocol:
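UOK109/UOK124/UOK145 (TFE3 fusions, three partners); 500 cells/well; MIPE v4.0, 1912 cpds, 11 conc.; 48 h, 37 C; CellTiter-Glo, 15 min RT; lum. Norm.: DMSO 100%, empty 0%.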
Background: qHTS replaces the single test concentration by a dilution series.

Experiment [2] in a line: qHTS profiling for inhibitors of Plasmodium falciparum proliferation (AID 504749). Note: potency is the fitted concentration of half-maximal effect; nearly all actives have a fitted effect of over 60% in size. The following applies: P. falciparum in erythrocytes, SYBR Green DNA, 72 h. The method, boiled down: (§1)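 Quantitative HTS: compounds pinned into medium, infected erythrocytes added (0.3% parasitemia, 2.5% hematocrit), 72 h culture at 37 C under 5% CO2. Saponin/Triton lysis with SYBR Green I, overnight RT, then fluorescence read.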

For another experiment, the system named is 3D7. The description is as above. Conditions: P. falciparum in erythrocytes, SYBR Green DNA, 72 h; series mostly up to 28.7 µM. A digest of the protocol:
as §1

The subject of another experiment is 7G8. The experiment is described as above. The following applies: P. falciparum in erythrocytes, SYBR Green DNA, 72 h; series mostly up to 28.7 µM. The method, boiled down:
as §1

For another experiment, the system named is AA1029. The description is as above. The following applies: P. falciparum in erythrocytes, SYBR Green DNA, 72 h; series mostly up to 28.7 µM. A digest of the protocol:
as §1

The subject of the next experiment is AS120. Described as above. Conditions: P. falciparum in erythrocytes, SYBR Green DNA, 72 h; series mostly up to 28.7 µM. A digest of the protocol:
as §1

In another experiment the test system is ATS189. The experiment is described as above. Conditions: P. falciparum in erythrocytes, SYBR Green DNA, 72 h; series mostly up to 28.7 µM. The method, boiled down: as §1
The subject of the next experiment is ATS95. Described as above. Conditions: P. falciparum in erythrocytes, SYBR Green DNA, 72 h; series mostly up to 28.7 µM. A digest of the protocol: as §1
A further experiment relates to C2A. The description is as above. Conditions: P. falciparum in erythrocytes, SYBR Green DNA, 72 h; series mostly up to 28.7 µM. The method, boiled down: as §1
Where [3] appears, read: TFE3-RCC UOK109 viability, measured here: UOK109 Z-AUC.
Setting [4] is: TFE3-RCC viability, measured here: UOK124 Z-AUC.
[5] abbreviates: TFE3-RCC viability, measured here: UOK145 Z-AUC.

`C[C@@H](O)[C@H]1C(=O)N2C(C(=O)OCOC(=O)C(C)(C)C)=C(SC3CN(C4=NCCS4)C3)[C@H](C)[C@H]12`: the z-score is 1.65 in experiment [1] (setting [3]), -0.138 in [1] (setting [4]) and 0.788 in experiment [1] (setting [5]).

In the case of `COc1ccc(C=CC(=O)Nc2ccccc2C(=O)O)cc1OC`, the results for the z-score in experiment [1] (setting [3]), in experiment [1] (setting [4]) and in experiment [1] (setting [5]) were 0.299, 1.48 and -0.0429, respectively.

As to `COc1cc(C=CC(=O)O)ccc1O`, the z-score was -0.0784 in experiment [1] (setting [3]), 0.112 in experiment [1] (setting [4]) and 0.103 in [1] (setting [5]).

Consider `CCOC(=O)[C@H]1O[C@H]1C(=O)N[C@@H](CC(C)C)C(=O)NCCC(C)C`, for which the z-score in experiment [1] (setting [3]) came to 0.719; in [1] (setting [4]), 0.357; in [1] (setting [5]), 0.572.

On to `C[C@@H]1CCO[C@H]2Cn3cc(C(=O)NCc4ccc(F)cc4F)c(=O)c(O)c3C(=O)N12`, for which the z-score in experiment [1] (setting [3]) was 0.807; in [1] (setting [4]), 0.941; in experiment [1] (setting [5]), 1.66.

In the case of `CO[C@H]1/C=C\O[C@@]2(C)Oc3c(C)c(O)c4c(O)c(c5c(nc6cc(C)ccn65)c4c3C2=O)NC(=O)C(C)=CC=C[C@H](C)[C@H](O)[C@@H](C)[C@@H](O)[C@@H](C)[C@H](OC(C)=O)[C@H]1C`, the z-score in [1] (setting [3]) stood at 0.788; in experiment [1] (setting [4]), 1.17; in [1] (setting [5]), 0.817.

With `COc1c(C)c2c(c(O)c1CC=C(C)CCC(=O)OCCN1CCOCC1)C(=O)OC2`, the Potency was 7.94 µM (active) in experiment [2] (parasite line A); 10 µM (active) in experiment [2] (parasite line B); 11.2 µM (active) with 3D7; 4.47 µM (active) with 7G8; 10 µM (active) in the experiment on AA1029; 7.94 µM (active) with AS120. Also, the figures for the Potency in the experiment on ATS189, in the experiment with ATS95 and in the experiment on C2A were 7.94 µM (active), 7.94 µM (active) and 11.2 µM (active), respectively.

As for `CN(CC=CC#CC(C)(C)C)Cc1cccc2ccccc12`, the values for the z-score in experiment [1] (setting [3]), in experiment [1] (setting [4]) and in experiment [1] (setting [5]) were 0.358, 0.58 and 2.39, respectively.

On to `CCCCCOC(=O)Nc1nc(=O)n([C@@H]2O[C@H](C)[C@@H](O)C2O)cc1F` (stereo partly specified), for which the z-score in experiment [1] (setting [3]) turned out to be 0.259; in experiment [1] (setting [4]) it was 0.348; in experiment [1] (setting [5]), 0.317.

For `COc1cc2c(cc1OC)[C@@H]1Cc3ccc(OC)c(OC)c3CN1CC2`, the z-score in experiment [1] (setting [3]) worked out at 0.652; in [1] (setting [4]), 0.474; in experiment [1] (setting [5]), 0.612.
